# Source: PubChem BioAssay
# KDM4E inh = qHTS Assay for Inhibitors of Human Jumonji Domain Containing 2E (JMJD2E); Potency, µM (doses to about 57.1 µM), hits mostly inhibitors; JMJD2E catalytic domain, FDH-coupled NADH fluorescence (FDH is formaldehyde dehydrogenase); actives 1.6% (n = 230,000); AID 2147, 2009; active = well fitted inhibition curve with a large enough effect, not every such curve was filed as active; inconclusive = small, poorly fitted or top-dose-only effect, or another doubt; inactive = no such curve, though single readings can be large or run the other way; also: nearly all actives have a fitted effect of over 50% in size
# Target sequence (B2RXH2 1-337 limits assumed): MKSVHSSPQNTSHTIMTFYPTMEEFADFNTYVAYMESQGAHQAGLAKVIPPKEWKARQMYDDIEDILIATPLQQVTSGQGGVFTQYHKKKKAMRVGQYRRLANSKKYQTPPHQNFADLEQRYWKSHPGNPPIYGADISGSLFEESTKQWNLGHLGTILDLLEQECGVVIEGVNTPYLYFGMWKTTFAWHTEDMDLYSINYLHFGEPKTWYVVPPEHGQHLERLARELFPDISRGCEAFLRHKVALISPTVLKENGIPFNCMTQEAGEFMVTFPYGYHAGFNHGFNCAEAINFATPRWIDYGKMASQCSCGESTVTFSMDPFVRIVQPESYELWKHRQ
# NPSR antagonist = qHTS Assay for Antagonists of the Neuropeptide S Receptor: cAMP Signal Transduction; Q6W5P4; CHO-NPSR cells, cAMP TR-FRET, antagonist mode; Potency, µM (top dose mostly 38.3 µM), actives largely listed as inhibitors; actives 1% (n = 220,000); AID 1461, 2008; also: nearly all actives have a fitted effect of over 50% in size
# Tau fibril ThT = qHTS for Inhibitors of Tau Fibril Formation, Thioflavin T Binding. Microtubule-associated protein tau (Homo sapiens), P10636. recombinant tau K18 P301L, heparin-induced fibrillization, ThT fluorescence. Potency, µM (top dose mostly 57.4 µM), usual class: inhibitors. actives 2.1% (n = 270,000); also: nearly all actives have a fitted effect of over 55% in size
# Target sequence (P10636 561-689 P618L limits assumed): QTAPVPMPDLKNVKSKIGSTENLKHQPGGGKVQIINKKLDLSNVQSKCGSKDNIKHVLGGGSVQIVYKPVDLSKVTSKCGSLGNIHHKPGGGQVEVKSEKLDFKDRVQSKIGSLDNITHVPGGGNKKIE
#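 Heparin-induced (20 uM) aggregation of recombinant human K18 P301L tau, 15 uM unlabeled with 0.24 uM labeled, pH 7 acetate buffer, 6 hr at 37 C with compound. Fibrils quantified by 30 uM ThT fluorescence after 1 hr ambient incubation.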
# PNC inhibitor = High Content Assay for Compounds that inhibit the Assembly of the Perinucleolar Compartment | PC3M PTB-GFP, PNC prevalence imaging, 16 h; stronger effect = lower value | activity change (PNC), negative = inhibition, % at 10 µM | actives 3.1% (n = 140,000);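 active = readout at or below -70, meaning at least 70% loss of cells showing the perinucleolar compartment, a nuclear body marking cancer cells; inconclusive = readout between -30 and a set limit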
#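 Compounds are pinned in duplicate onto adhered PC3M cells stably expressing GFP-tagged PTB and incubated 16 h at 37 C. Cells are then fixed, nuclei stained with Hoechst, and PNC-positive cells counted.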
# Tau fluor cs = Counterscreen qHTS for Inhibitors of Tau Fibril Formation, Fluorescence Polarization; actives 0.93% (n = 280,000); tau K18 P301L (four-repeat tau fragment) Alexa594 fluorescence, heparin fibrillization; Potency, µM (top dose mostly 57.7 µM); AID 1463, 2008; also: nearly all actives have a fitted effect of over 55% in size
#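 Human K18 P301L tau (15 uM unlabeled plus 0.24 uM Alexa 594-labeled, final) in 100 mM sodium acetate pH 7 was mixed with compound and 20 uM heparin and incubated 6 hr at 37 C.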
# Tau FP inhib = qHTS for Inhibitors of Tau Fibril Formation, Fluorescence Polarization | actives 0.39% (n = 280,000) | Potency, µM (top dose mostly 57.7 µM), hits mostly inhibitors | K18 P301L tau heparin fibrillization, Alexa594 FP, 6 h | Microtubule-associated protein tau (Homo sapiens), P10636; also: nearly all actives have a fitted effect of over 55% in size
#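 Read-out: fluorescence polarization of Alexa 594-labeled tau (0.24 uM), 555 nm excitation, 632 nm emission. Mixtures held 15 uM unlabeled K18 P301L, compound and 20 uM heparin, pH 7 acetate buffer, incubated 6 hr at 37 C.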
# Hits are given with their value; - = inactive; ? = inconclusive; . = not tested or not shown; ! = a repeat was not active. Hits are enriched below; roughly 5.1% of the tested compounds scored in any of these assays. Unless noted, calls follow the shape of the dose curve; as a rule, active = well fitted curve in the direction sought with a large enough effect; inconclusive = small, poorly fitted or top-dose-only effect, or another doubt; inactive = no such curve, though single readings can be large; an effect the other way counts as inactive or inconclusive.
SMILES,KDM4E inh,NPSR antagonist,Tau fibril ThT,PNC inhibitor,Tau fluor cs,Tau FP inhib
O=C1c2ccccc2C(=O)N1CCCc1nc(-c2ccccn2)no1,-,-,-,-107,-,-
Cc1cccc(C(=O)NC(=O)Nc2ccc(-c3cc(C(F)(F)F)nn3-c3ccccc3)cc2)c1,.,.,?,.,-,-
CN(C)c1cccc(C(=O)N2CCC(c3ccncc3)CC2)c1,.,.,-,.,-,-
Cc1cc(C)c[n+](-c2[nH]c(=O)sc2/C=N/NC([S-])=Nc2ccccc2)c1,-,-,?,-,-,-
COc1ccc(OC)c(C2CC(=O)N3CN(c4cccc(Cl)c4)CSC3=C2C#N)c1 (centres undefined),?,-,28.2µM,-,?,?
CN(C)c1ccc(/C=N/NC(=O)C(=O)/C=C2\NC3(CCCC3)Cc3ccccc32)cc1,-,-,2.24µM,-109.0,-,-
N[C@H](C(=O)O)c1cc(O)cc(O)c1,15.8µM!,?,?,.,?,?
COc1ccc(-c2cc(C(F)(F)F)nc(SCC(=O)NCc3ccc(OC)c(OC)c3)n2)cc1,.,.,-,.,-,-
CC(=O)[C@H]1[C@H](C#N)CC2C3CC=C4C[C@@H](O)CCC4(C)C3CCC21C (some centres undefined),.,.,-,.,-,-
CCOc1cc(N2CCOCC2)c(OCC)cc1NC(=O)CC12CC3CC(CC(C3)C1)C2,-,10µM,-,?,-,-
O=C(Cn1c(C(F)(F)F)nc2ccccc21)OCC(=O)c1c[nH]c2ccccc12,-,-,?,-,?,-
N#C/C(=N\O)c1nc(-c2ccccc2)cs1,-,-,?,-127!,-,-
CCn1c(=O)c(C(=O)Nc2nc3ccccc3[nH]2)c(O)c2ccccc21,-,3.2µM,?,-,-,-
O=C(Nc1cc(Cl)ccc1O)c1cc2n(n1)C(C(F)(F)F)CC(c1ccc3c(c1)OCO3)N2 (centres undefined),?,6.3µM,-,-84,?,-
COc1ccc(OCC(=O)Nc2nnc(S(=O)(=O)N3CCc4ccccc43)s2)cc1,.,.,?,.,-,-
COc1ccc(-c2oc(NC(=O)c3ccc(C)cc3)c(C#N)c2-c2ccc(OC)cc2)cc1,-,-,-,-,?,-
COc1ccc(NC(=O)Cn2c(=O)n(-c3ccccc3)c(=O)c3ccc(C(=O)NCc4ccc5c(c4)OCO5)cc32)cc1,.,.,-,.,-,?
COc1ccc(NC(=O)Nc2nnc(N(CC(C)C)CC(C)C)s2)c(OC)c1,.,.,-,.,-,-
CSc1ccc(CCNC(=O)c2c(C)oc3ncn(C)c(=O)c23)cc1,.,.,-,.,-,-
O=C(CN1C(=O)COc2ccc(S(=O)(=O)N3CCOCC3)cc21)Nc1ccc(F)c(Cl)c1,.,.,-,.,-,-
CCc1ccccc1Nc1cc(C(=O)NCc2ccc(C)cc2)c2ccccc2n1,.,.,-,.,-,-
Cc1cc(C)c(/C=C/c2onc(C)c2S(=O)(=O)N2CCC(C(=O)NCCc3ccccc3)CC2)c(C)c1,.,.,-,.,-,-
Cc1ccc(/C=C2\SC(=S)N(C3CCS(=O)(=O)C3)C2=O)o1 (centres undefined),-,-,?,.,-,-
CCc1ccc(OCC(=O)Nc2ncn[nH]2)c(Br)c1,.,.,-,.,-,-
O=C(N/N=C/c1ccc([N+](=O)[O-])o1)c1ccncc1,-,-,?,.,-,-
SMILES,KDM4E inh,NPSR antagonist,Tau fibril ThT,PNC inhibitor,Tau fluor cs,Tau FP inhib
COc1ccc(-c2nsc(SCC(=O)Nc3ccc4c(c3)OCO4)n2)cc1,-,-,-,-,-,-
O=[N+]([O-])c1ccc(/C=N/Nc2nc(-c3ccccc3)c3cc(Br)ccc3n2)o1,-,?,2.82µM,-,-,-
CCS(=O)(=O)N1CC(=O)N(c2ccccc2C)C(C)(C(=O)NC2CCCCC2)C1 (centres undefined),.,.,-,.,-,-
Clc1ccc(N2COC3c4cccc5cccc(c45)C32)cc1 (centres undefined),-,-,?,-100,-,-
CN(C)c1ccc(N=Nc2ccccc2C(=O)OCC(=O)N2CCCCCC2)cc1,-,-,8.91µM,?,-,-
O=C(O)c1cc(Br)ccn1,18µM,-,-,.,-,-
COc1ccc(CCNC(=O)c2ccc3c(c2)ncn3-c2ccc(C(C)C)cc2)cc1OC,.,.,?,.,-,-
